In PubChem BioAssay:
Calls of active or inactive are those of the source.

What was measured:
[1] = test system: Plasmodium falciparum Sir2 (PF13_0152, Sir2A); assay: Plasmodium falciparum Sir2A binding compounds – biochemical, small-molecule microarray, 635 nm fluorescence, primary screen (AID 1098); details: fluorescence 635 nm, higher = more signal;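 further: score merges spot fluorescence intensity with its signal-to-noise ratio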
[2] = probe aDKK1 binding to arrayed compounds – biochemical, biotinylated probe, 635/667 nm fluorescence, primary screen (AID 1099); details: small-molecule microarray, higher = more signal;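 further: score merges 667nm spot fluorescence with signal to noise across triplicate slides; reference of the scale not given here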
[3] = probe aCHRDL2 binding to arrayed compounds – biochemical, biotinylated probe, 635/667 nm fluorescence, primary screen (AID 1100); details: small-molecule microarray, higher = more signal
[4] = change in splice reporter luminescence, either direction, cell-based, HEK293, spliceosome inhibition project, primary screen (AID 1101); details: HEK293 splicing luciferase reporter, 24 h, higher = more signal, called active from +8 up or from −8 down;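 further: HEK293 cells carrying a splicing-competent luciferase reporter gene; test concentration not given here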
[5] = target: Fibroblast growth factor 10 (Homo sapiens) (UniProt O15520); assay: compounds binding fibroblast growth factor 10 – biochemical, small-molecule microarray, 635 nm fluorescence, primary screen (AID 1102); details: FGF10 binding, fluorescence 635 nm, higher = more signal
[6] = test system: glycogen synthase kinase-3 (GSK3A per assay name; protocol says GSK3B); assay: compounds binding glycogen synthase kinase-3 – biochemical, small-molecule microarray, 635 nm fluorescence, GSK3A, primary screen (AID 1103); details: fluorescence 635 nm, higher = more signal; further: the record names both GSK3A and GSK3B
[7] = target: Epidermal growth factor receptor (Homo sapiens) (UniProt P00533); assay: compounds binding epidermal growth factor receptor – biochemical, small-molecule microarray, 635 nm fluorescence, primary screen (AID 1104); details: EGFR binding, higher = more signal;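 further: score merges 667 nm emission intensity with spot signal to noise over triplicate slides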
[8] = target: Follistatin-related protein 3 (Homo sapiens) (UniProt O95633); assay: compounds binding follistatin-related protein 3 – biochemical, small-molecule microarray, 635 nm fluorescence, primary screen (AID 1105); details: FSTL3 binding, higher = more signal;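 further: score merges emission near 667 nm and signal to noise per printed spot across three slides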
[9] = target: Dickkopf-related protein 1 (Homo sapiens) (UniProt O94907); assay: small molecules binding DKK1 protein – biochemical, small-molecule microarray, 635 nm fluorescence scan, primary screen (AID 1106); details: higher = more signal;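 further: score merges emission near 667 nm with signal to noise over three replicate slides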
[10] = test system: Inhibin beta A chain (activin A); assay: small molecules binding activin A – biochemical, small-molecule microarray, 635 nm fluorescence scan, primary screen (AID 1107); details: INHBA, higher = more signal;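 further: mouse activin A protein probed at 4.33 µg/mL on printed slides; score merges bound-protein fluorescence near 667 nm with spot signal-to-noise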

Follistatin-related protein 3 (Homo sapiens), sequence (O95633 whole entry, looked up): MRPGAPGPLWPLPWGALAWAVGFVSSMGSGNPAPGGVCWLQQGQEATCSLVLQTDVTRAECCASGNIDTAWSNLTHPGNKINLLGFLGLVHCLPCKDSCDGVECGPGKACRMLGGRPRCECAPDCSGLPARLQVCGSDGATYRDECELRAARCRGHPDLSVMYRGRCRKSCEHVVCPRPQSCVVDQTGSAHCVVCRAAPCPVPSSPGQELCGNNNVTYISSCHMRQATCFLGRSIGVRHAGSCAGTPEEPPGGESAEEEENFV
Fibroblast growth factor 10 (Homo sapiens), sequence (O15520 whole entry, looked up): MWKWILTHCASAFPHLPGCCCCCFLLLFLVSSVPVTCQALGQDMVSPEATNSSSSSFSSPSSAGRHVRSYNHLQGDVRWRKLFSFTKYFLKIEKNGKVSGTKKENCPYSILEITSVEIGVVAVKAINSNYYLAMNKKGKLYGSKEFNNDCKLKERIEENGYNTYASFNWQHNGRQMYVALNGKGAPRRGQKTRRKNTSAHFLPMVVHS
Epidermal growth factor receptor (Homo sapiens), sequence (P00533 whole entry, looked up): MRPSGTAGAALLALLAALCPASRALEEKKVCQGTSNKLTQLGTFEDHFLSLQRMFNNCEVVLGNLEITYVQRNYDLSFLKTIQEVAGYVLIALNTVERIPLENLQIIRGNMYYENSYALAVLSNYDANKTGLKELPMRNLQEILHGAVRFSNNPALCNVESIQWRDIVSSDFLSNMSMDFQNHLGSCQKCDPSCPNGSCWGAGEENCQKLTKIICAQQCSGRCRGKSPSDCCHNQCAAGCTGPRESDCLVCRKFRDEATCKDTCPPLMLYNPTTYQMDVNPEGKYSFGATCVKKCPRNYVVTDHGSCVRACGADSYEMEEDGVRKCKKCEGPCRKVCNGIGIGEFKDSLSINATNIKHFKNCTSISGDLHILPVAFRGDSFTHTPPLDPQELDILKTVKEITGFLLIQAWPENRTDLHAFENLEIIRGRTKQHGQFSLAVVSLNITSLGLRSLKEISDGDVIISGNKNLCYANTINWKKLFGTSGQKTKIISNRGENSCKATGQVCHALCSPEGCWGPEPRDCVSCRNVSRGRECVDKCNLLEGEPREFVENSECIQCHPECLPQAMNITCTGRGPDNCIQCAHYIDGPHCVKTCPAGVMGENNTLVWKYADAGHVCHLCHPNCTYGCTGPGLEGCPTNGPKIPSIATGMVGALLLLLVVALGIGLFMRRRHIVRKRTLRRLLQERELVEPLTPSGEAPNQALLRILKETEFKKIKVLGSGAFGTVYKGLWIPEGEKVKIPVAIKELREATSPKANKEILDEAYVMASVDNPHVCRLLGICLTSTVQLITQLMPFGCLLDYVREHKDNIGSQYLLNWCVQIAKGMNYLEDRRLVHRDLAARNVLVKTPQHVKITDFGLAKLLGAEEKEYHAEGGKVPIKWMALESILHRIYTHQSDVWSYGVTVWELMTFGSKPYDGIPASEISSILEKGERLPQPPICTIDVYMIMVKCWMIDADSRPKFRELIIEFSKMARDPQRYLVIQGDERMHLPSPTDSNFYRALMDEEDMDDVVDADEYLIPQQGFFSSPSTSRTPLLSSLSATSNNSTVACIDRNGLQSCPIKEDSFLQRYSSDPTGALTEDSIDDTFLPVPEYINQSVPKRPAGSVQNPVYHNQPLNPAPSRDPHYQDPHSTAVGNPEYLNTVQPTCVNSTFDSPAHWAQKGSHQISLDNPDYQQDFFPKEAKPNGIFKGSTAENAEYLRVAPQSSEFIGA
Dickkopf-related protein 1 (Homo sapiens), sequence (O94907 whole entry, looked up): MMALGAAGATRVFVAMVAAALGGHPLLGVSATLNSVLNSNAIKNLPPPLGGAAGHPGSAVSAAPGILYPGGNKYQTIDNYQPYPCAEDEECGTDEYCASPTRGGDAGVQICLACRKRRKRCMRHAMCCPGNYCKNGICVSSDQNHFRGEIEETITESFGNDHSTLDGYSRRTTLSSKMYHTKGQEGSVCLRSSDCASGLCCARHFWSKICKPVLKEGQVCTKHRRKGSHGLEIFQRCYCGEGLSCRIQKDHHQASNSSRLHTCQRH

| Compound | composite z-score [1] | composite z-score [2] | composite z-score [3] | z-score [4] | composite z-score [5] | composite z-score [6] | composite z-score [7] | composite z-score [8] | composite z-score [9] | composite z-score [10] |
| --- | --- | --- | --- | --- | --- | --- | --- | --- | --- | --- |
| O=C1NC(=O)C2C1C=CC(C(O)c1ccc(-c3ccccc3)s1)N2Nc1ccccn1 (stereo not given) | 0.115 | 1.09 | 1.25 | 1.56 (inactive) | 0.475 | -0.316 | 0.559 | 0.561 | 0.664 | 1.18 |
| C=CCC(OC(C)=O)[C@@H]1[C@@H](N(Cc2ccc(-c3cccc(C(F)(F)F)c3)o2)C(=O)c2cccc3ccccc23)c2cc(OCCCO)ccc2N1C(=O)c1ccc(-c2ccccc2)cc1 (stereo not given in full) | 0.295 | 0.0007 | -0.0042 | -0.791 (inactive) | 0.192 | -0.579 | 0.181 | 0.248 | 0.518 | 1.09 |
| COC(=O)c1ccc(OC)c(/C=C\CC(CCc2ccccc2)OC(=O)c2ccncc2)c1 (stereo not given) | -0.734 | -0.264 | 0.705 | -0.387 (inactive) | 0.253 | -0.453 | 0.651 | 1.37 | 0.697 | 1.81 |
| CN1C(=O)C2C=CC(C(O)c3cccc4ccccc34)N(NC(=O)OC(C)(C)C)C2C1=O (stereo not given) | 1.37 | 1.33 | 1.43 | 2.35 (inactive) | 0.373 | 1.03 | -0.0459 | 0.85 | -0.123 | 0.844 |
| COc1cc(NN2C(C(O)c3ccc(I)cc3)C=CC3C(=O)N(C)C(=O)C32)cc(OC)c1OC (stereo not given) | 0.719 | 0.986 | 1.02 | 0.037 (inactive) | -0.0431 | -0.217 | -0.391 | -0.602 | -1.18 | 1.29 |
| CO[C@H]1O[C@H](CO)[C@@H](OC(=O)c2ccc(Br)cc2)[C@@H]2OC(=O)[C@H](Cc3cccc(Br)c3)C/C=C/C[C@@H](Cc3cccc(Br)c3)C(=O)O[C@@H]12 | 0.418 | 0.649 | 0.78 | 0.0118 (inactive) | 1.04 | 0.559 | 0.194 | 0.914 | 0.189 | 0.602 |
| COCCOC(=O)N1C(=O)[C@@]2(c3cc(C#CCCO)ccc31)[C@H](c1ccc(OCCO)cc1)N1[C@H](c3ccccc3)[C@H](c3ccccc3)OC(=O)[C@H]1[C@@H]2C(=O)N1CCc2cc(OC)c(OC)cc2C1 | 1.29 | -0.0877 | 0.232 | 0.309 (inactive) | 1.16 | 1.31 | 0.58 | 0.882 | 0.582 | 0.413 |
| CCOC(=O)C1=CCC(c2cccc(Cl)c2)O1 (stereo not given) | 0.355 | 0.14 | -0.0411 | -1.29 (inactive) | 0.235 | 0.0617 | -0.62 | -0.275 | -0.504 | 0.154 |
| COc1cccc(C[C@H]2C[C@@H](CO[Si](C(C)C)(C(C)C)C(C)C)N3C(=O)[C@]4(C(C)=O)O[C@]23[C@H]2C(=O)N(C)C(=O)[C@H]24)c1 | 0.817 | -0.0616 | -0.463 | -1.29 (inactive) | 0.759 | 1.02 | 0.468 | 1.09 | 0.53 | -0.254 |
| O=C1O[C@@H](c2ccccc2)[C@@H](c2ccccc2)N2[C@@H](c3ccc(O)cc3)[C@]3(C(=O)Nc4ccc(C#CC5=CCCCC5)cc43)[C@@H](C(=O)Nc3nc4ccccc4s3)[C@H]12 | 1.61 | 0.307 | -0.0516 | -0.0881 (inactive) | 1.36 | 1.29 | 0.381 | 1.31 | 1.06 | 1.07 |
| CCCC=C(CCC)[C@@H](NS(=O)(=O)c1cccc2cccnc12)c1ccc(C(=O)OC)cc1 | 0.817 | 2.53 | 1.46 | -0.355 (inactive) | 1.58 | 0.0656 | 1.8 | 1.24 | 0.726 | 0.948 |
| C[C@H]1NC(=O)C([C@@H](C)OCc2ccccc2)NC(=O)[C@@]23C(=O)N[C@@H](Cc4ccccc4)C2[C@H](C)[C@@]2(C)O[C@H]2C3/C=C/CC/C=C/CNC1=O (stereo not given in full) | -0.0404 | 0.0094 | -0.298 | -1.39 (inactive) | 0.365 | -0.248 | 0.279 | 0.575 | 0.506 | 1.42 |
| COc1cc(C(O)C2C=CC3C(=O)N(C)C(=O)C3N2NC(=O)OC(C)(C)C)cc(OC)c1OC (stereo not given) | 1.27 | 1.2 | 0.739 | 1.21 (inactive) | 0.447 | 0.833 | 0.189 | 0.234 | -0.076 | 0.442 |
| CC(C)CCC[C@@H](C)[C@H]1CC[C@@]2(C)C3=C(CC[C@]12C)[C@@]1(C)CC[C@H](OC(=O)C(C)(C)C)C(C)(C)C1CC3 (stereo not given in full) | -0.0682 | -0.291 | -0.636 | -2.09 (inactive) | 0.897 | 0.465 | 0.837 | 0.619 | 0.683 | -0.312 |
| COc1ccc([Si](C)(C)[C@@H]2[C@@H](CC(=O)N3Cc4ccccc4C[C@H]3CO)O[C@]3(C(=O)N(Cc4cccc(N5CCCCC5=O)c4)c4ccccc43)[C@H]2C)cc1 | 0.856 | -0.154 | -0.222 | -1.46 (inactive) | 0.689 | 1.2 | 0.968 | 1.33 | 1.17 | 0.435 |
| CN(C)CCCC[C@@H]1NC(=O)[C@H]2C[C@@H](C(=O)NCCCCCCNC(=O)CS)[C@@H](c3ccc(O)cc3)N2C1=O | 1.74 | -0.172 | 0.314 | -0.296 (inactive) | -0.31 | -0.323 | 0.0264 | 1.27 | -0.17 | 0.947 |
